Fluorescence intensity data for 91 molecules are collected here from PubChem BioAssay AID624483 (NMMLSC, 2012).

The campaign covered roughly 360,000 compounds. About 11,000 (3.1%) were called active. Inconclusive results (about 2%) are left out. Cut-off read from the data, not from the text of the source: active = fluorescence intensity above about 16000; inconclusive = no clear call, values can overlap the other calls; inactive = below that. For the sample, actives were picked, then their nearest neighbours and some compounds at random.

The experiment is described as follows: counter-screen for toxin protease inhibitors: compound fluorescence, primary screen, artefact control for toxin protease inhibitor project, biochemical, multiplex microsphere, HTS (AID 624483). Conditions: compound autofluorescence counterscreen, microsphere flow cytometry; hits give high values.
In the case of `CC(C)CC(=O)Nc1nnc(S(=O)(=O)N(C)c2ccc(Cl)cc2)s1`, the fluorescence intensity was 4020 (inactive).

As to `COc1ccc(C(=O)NC(=S)N2CCCCC2c2cccnc2)cc1OC` (stereo unspecified), the fluorescence intensity was 4080 (inactive).

On to `CC(=O)N(C1=NCCCS1)c1ccccc1F`, for which the fluorescence intensity is 24900 (active).

Turning to `COc1ccc(OCC(=O)OCCN(C)C)cc1`, the fluorescence intensity is 2140 (inactive).

For the molecule `CCC(C)(C)c1ccc(OCC(=O)N(C)C)c(C(C)(C)CC)c1`, the fluorescence intensity is 4730 (inactive).

`COCCn1c(=S)[nH]c2cc(C(=O)NCCc3ccc(OC)c(OC)c3)ccc2c1=O`: the fluorescence intensity is 22200 (active).

With `CCOC(=O)C1CCN(C(=O)Cn2cc(C#N)c3ccccc32)CC1`, the fluorescence intensity is 3760 (inactive).

For `COc1ccc(Cl)cc1-c1cc(C(=O)Nc2cc(OC)c(OC)c(OC)c2)[nH]n1`, the fluorescence intensity is 3880 (inactive).

As for `CN1C(=O)C2(OCCCO2)c2cc(Cl)ccc21`, the fluorescence intensity was 3420 (inactive).

Take `COc1cc(NC(=O)c2cc(-c3ccc(F)cc3OC(C)C)n[nH]2)cc(OC)c1OC`: the fluorescence intensity was 3570 (inactive).

For the molecule `CCOc1ccc(NC(=O)CC2NCCNC2=O)cc1` (stereo unspecified), the fluorescence intensity is 4570 (inactive).

Turning to `CS(=O)(=O)N(CC(=O)N1CCN(c2cccc(Cl)c2)CC1)c1ccccc1`, the fluorescence intensity was 9910 (inactive).

Turning to `O=C1C(Sc2cccc(F)c2)=C[C@@]2(O)CC[C@@H](O)[C@]1(Sc1cccc(F)c1)[C@H]2O`, the fluorescence intensity is 5520 (inactive).

`CCCCN(C1CCS(=O)(=O)C1)S(=O)(=O)c1ccc(C(C)C)cc1` (stereo unspecified): the fluorescence intensity was 5460 (inactive).

Regarding `CC(Sc1ccccc1F)C(=O)Nc1cccc(S(=O)(=O)N2CCOCC2)c1` (stereo unspecified), the fluorescence intensity was 4000 (inactive).

`Cc1ccc(Sc2ccc(NC(=O)c3ccc(F)cc3)cc2C#N)cc1`: the fluorescence intensity is 4940 (inactive).

Consider `COc1ccc(CCn2c(NCCCN3CCOCC3)nc3c2c(=O)[nH]c(=O)n3C)cc1`, for which the fluorescence intensity is 4180 (inactive).

For `CC(Oc1ccc(Cl)cc1)C(=O)OCC(=O)Nc1ncc(Cl)cc1Cl` (stereo unspecified), the fluorescence intensity was 2090 (inactive).

On to `Cc1ccc2c(O)c(Cc3ccccc3)c(=O)[nH]c2n1`, for which the fluorescence intensity is 3740 (inactive).

Regarding `C/C(=N\c1nc2ccccc2n1C)c1cc(Cl)ccc1O`, the fluorescence intensity is 3250 (inactive).

For `COC(=O)C1C(=O)NCC1c1ccc(OC)cc1` (stereo unspecified), the fluorescence intensity was 17100 (active).

`CCN(CC)CCCNC(=O)c1cc(-c2cccc(Cl)c2)on1`: the fluorescence intensity is 22000 (active).

As for `Cc1ccc(Cn2c(C)c(C(=O)NCc3ccccc3C(F)(F)F)sc2=O)cc1`, the fluorescence intensity is 5600 (inactive).

In the case of `CN(C)C(CNC(=O)c1ccc(OCc2cn3ccccc3n2)cc1)c1ccco1` (stereo unspecified), the fluorescence intensity was 4090 (inactive).

For the molecule `CN(CC1CCCN(CCc2cccc(C(F)(F)F)c2)C1)C(=O)c1ccc2nc[nH]c2c1` (stereo unspecified), the fluorescence intensity is 5960 (inactive).

For `Cc1ccn2c(=O)nc(SCC(=O)NCc3ccc(F)cc3)nc2c1`, the fluorescence intensity was 16300 (active).

Take `Cc1cccc2sc(N(CCCN(C)C)C(=O)CCS(=O)(=O)c3ccccc3)nc12`: the fluorescence intensity is 32000 (active).

For the molecule `CC1CC(=NNC(=O)C2COc3ccccc3O2)CC(C)(C)C1` (stereo unspecified), the fluorescence intensity is 4030 (inactive).

As to `CCc1ccccc1NC(=O)CSc1nnc(CCNC(=O)OC(C)(C)C)o1`, the fluorescence intensity is 6490 (inactive).

As to `COc1ccc(NC(=S)N2CCc3cc(OC)c(OC)cc3C2)cc1`, the fluorescence intensity was 5760 (inactive).

On to `COc1cc(C2C(C(=O)OCCC#N)=C(C)NC3=C2S(=O)(=O)c2ccccc23)cc(OC)c1OC` (stereo unspecified), for which the fluorescence intensity was 9630 (inactive).

With `O=C(CN1CCN(Cc2ccccc2)CC1)NC(c1ccccc1)c1ccccc1`, the fluorescence intensity was 4580 (inactive).

Regarding `CCc1nc2ccc(C(=O)N(C)CCN(C)C)cn2c1N(CC)CCOC`, the fluorescence intensity is 3650 (inactive).

On to `CCc1sc(C(=O)N2CCN(CC(=O)Nc3cccc(F)c3)CC2)cc1C`, for which the fluorescence intensity was 3730 (inactive).

`CCOC(=O)C1=C(c2ccccc2)NC(=O)NC1c1cc(OCC)c(O)c([N+](=O)[O-])c1` (stereo unspecified): the fluorescence intensity was 3560 (inactive).

With `COCCOC1CCN(C(=O)c2ccc(OC)c(OC3CCN(C(C)C)CC3)c2)CC1`, the fluorescence intensity is 5660 (inactive).

Consider `Cc1cc2oc(=O)cc(CN(C)Cc3ccccc3)c2cc1Cl`, for which the fluorescence intensity is 6000 (inactive).

Turning to `Cc1ccc(N2C(=O)C3C(c4ccccc4)(C2=O)C3(c2ccccc2)c2ccccc2)cc1` (stereo unspecified), the fluorescence intensity is 22200 (active).

Take `CC(=O)NC(c1cccs1)c1cc(Br)c2cccnc2c1O` (stereo unspecified): the fluorescence intensity is 3590 (inactive).

`Cc1ccc(OCCCC(=O)Nc2ccc(N3CCOCC3)cc2)cc1`: the fluorescence intensity is 2550 (inactive).

Regarding `CC1(C(=O)O)CCN1C(=O)/C=C/c1ccccc1` (stereo unspecified), the fluorescence intensity is 3910 (inactive).

As for `CCCCCCN1CCN(C2CN(Cc3cn(Cc4ccc(F)cc4)nn3)S(=O)(=O)C2)CC1` (stereo unspecified), the fluorescence intensity is 6160 (inactive).

Consider `Cc1ccccc1CSc1nnc(-c2cccnc2)n1N`, for which the fluorescence intensity was 2660 (inactive).

With `Cc1cc(N2CCN(S(=O)(=O)c3ccc(C)c(C)c3)CC2)c2ccccc2n1`, the fluorescence intensity was 23300 (active).

For `O=C(C[n+]1ccc2c(c1)nnn2-c1ccccc1)c1ccc(Cl)cc1`, the fluorescence intensity is 5380 (inactive).

Regarding `CCCCc1cc(=O)oc2cc(C)cc(OCc3nn[nH]n3)c12`, the fluorescence intensity is 2630 (inactive).

In the case of `O=C(CSCc1ccccc1Cl)NNC(=O)c1ccccc1`, the fluorescence intensity was 18500 (active).

Regarding `O=C(COc1ccc(Cl)cc1)Nc1ccc2c(c1)OCO2`, the fluorescence intensity is 3940 (inactive).

As to `Cc1ccccc1Cn1c(C)c(C(=O)NCc2cccc(C(F)(F)F)c2)sc1=O`, the fluorescence intensity was 5450 (inactive).

For `Cn1c(=O)cc(OCC(=O)N2CCN(c3ccccc3F)CC2)c2ccccc21`, the fluorescence intensity was 2380 (inactive).

Regarding `CCOc1ccc(-n2c(SCC(N)=O)nnc2-c2ccco2)cc1`, the fluorescence intensity was 3680 (inactive).

Regarding `Nc1c(NCCc2ccccc2)c2ccccc2oc1=O`, the fluorescence intensity is 3190 (inactive).

Take `COc1ccc(C(C)=O)cc1COc1ccc(Cl)c(C)c1`: the fluorescence intensity is 5920 (inactive).

For `COc1ccc2c(c1)CCc1c(C(=O)N3CCc4ccccc4C3)noc1-2`, the fluorescence intensity is 21600 (active).

Take `COc1ccccc1-c1cc(C(=O)N2CCCCC2)no1`: the fluorescence intensity is 4320 (inactive).

For `Cn1c(=O)cc(OCCCC(=O)N2CCN(c3ccccn3)CC2)c2ccccc21`, the fluorescence intensity was 19100 (active).

On to `CC1(C(=O)NS(=O)(=O)c2ccccc2)CCN1C(=O)Cc1ccc(-c2ccccc2)cc1` (stereo unspecified), for which the fluorescence intensity is 3470 (inactive).

Turning to `COc1ccc(C)cc1S(=O)(=O)NCCc1ccccc1`, the fluorescence intensity was 11800 (inactive).

`O=c1c(-c2ccc(Cl)cc2)[n+]([O-])c2ccccc2n1OCc1nc2ccccc2[nH]1`: the fluorescence intensity is 4300 (inactive).

As for `N=c1c2c3c(sc2ncn1N)CCCCC3`, the fluorescence intensity was 19400 (active).

Regarding `O=C(C1CCCO1)N(c1ccc(F)cc1)C1C=CS(=O)(=O)C1` (stereo unspecified), the fluorescence intensity was 3830 (inactive).

Turning to `Cc1cccc(/C(N)=N/OC(=O)c2ccccc2Cl)c1`, the fluorescence intensity was 2520 (inactive).

Turning to `Fc1cccc(Cc2c(-c3ccc(Cl)cc3)nc3ccc(Cl)cn23)c1`, the fluorescence intensity was 8180 (inactive).

With `Cc1cccc(C)c1N1CCN(S(=O)(=O)N2CCOCC2)CC1`, the fluorescence intensity was 23800 (active).

`Cc1occc1C(=O)Nc1cccc(Cn2cccn2)c1`: the fluorescence intensity is 16800 (active).

Regarding `COC(=O)c1ccc(CN2C(=O)C(Cc3ccccc3)ON=C2c2ncccc2C)o1` (stereo unspecified), the fluorescence intensity was 4970 (inactive).

As for `N#CC1=C(N)Oc2cc(N)ccc2C1c1ccccc1` (stereo unspecified), the fluorescence intensity is 4230 (inactive).

Regarding `CCOC1=C2[C@@H](CN(S(=O)(=O)c3ccc(C)cc3)[C@H]2c2ccccc2F)[C@H]2C(=O)N(Cc3ccccc3)C(=O)[C@H]2C1`, the fluorescence intensity is 4840 (inactive).

Turning to `N#Cc1cccc(NC(=O)c2cc(C3CCCCN3C(=O)CCc3ccccc3)on2)c1` (stereo unspecified), the fluorescence intensity was 4290 (inactive).

Take `COC(=O)c1sccc1NS(=O)(=O)c1ccc(F)cc1F`: the fluorescence intensity is 3170 (inactive).

On to `CS(=O)(=O)N(Cc1ccc(Cl)cc1)c1ccc(C(=O)NCCSCc2ccco2)cc1`, for which the fluorescence intensity is 10900 (inactive).

For the molecule `O=C(CC(NCCN1CCOCC1)C(=O)O)Nc1cccc(Cl)c1` (stereo unspecified), the fluorescence intensity was 3410 (inactive).

On to `Cc1cccc(CN2CCN(C3CN(Cc4cn(Cc5ccccc5F)nn4)S(=O)(=O)C3)CC2)c1` (stereo unspecified), for which the fluorescence intensity was 6290 (inactive).

In the case of `CCOC(=O)c1ccc2c(c1)nc(C)n2CC`, the fluorescence intensity is 2830 (inactive).

On to `COC(=O)[C@@]1(Cc2ccc(OC)cc2)[C@H]2c3cc(C(=O)N4CCCC4)n(Cc4ccc(OC(F)(F)F)cc4)c3C[C@H]2CN1C(=O)c1ccccc1`, for which the fluorescence intensity was 5540 (inactive).

`Cc1csc(=O)n1CCC(=O)OCC(=O)NNC(=O)c1ccc(Br)cc1`: the fluorescence intensity was 3030 (inactive).

`CC(C)OC(=O)C(C#N)c1nc2ccccc2nc1N1CCN(Cc2ccccc2)CC1` (stereo unspecified): the fluorescence intensity is 2960 (inactive).

On to `COCc1nc2ccccc2n1Cc1ccccc1Br`, for which the fluorescence intensity is 20400 (active).

`Cc1ccn2c(=O)nc(SCC(=O)NCc3ccc4c(c3)OCO4)nc2c1`: the fluorescence intensity was 5730 (inactive).

In the case of `COC(=O)c1ccc2nc(-c3ccccc3)c(Cc3ccc(OC)cc3C)n2c1`, the fluorescence intensity was 7120 (inactive).

As to `CC(C)NC(=O)N1Cc2cc(C(=O)NCC(F)(F)F)nc(-c3cccc(-c4cc5ccccc5o4)c3)c2[C@@H]1CCO`, the fluorescence intensity is 6410 (inactive).

For the molecule `COc1ccc(N2CCN(CCNC(=O)c3nnc(Cc4c(F)cccc4Cl)o3)CC2)cc1`, the fluorescence intensity is 24000 (active).

For `COC(=O)[C@]12CCCCC=C1N(CCC1=CCCCC1)C(=O)[C@H](CC(=O)N1CCSCC1)C2`, the fluorescence intensity was 5780 (inactive).

With `CCOC(=O)c1cnc2c(c(C)nn2CC)c1Cl`, the fluorescence intensity is 4390 (inactive).

Turning to `CCc1cc(=O)oc2cc(C)cc(OC(C)C(=O)O)c12` (stereo unspecified), the fluorescence intensity is 22000 (active).

With `COc1cccc(N(CC(=O)N2CCc3ccccc3C2)S(C)(=O)=O)c1`, the fluorescence intensity is 22900 (active).

For the molecule `CC(=O)c1ccc(-n2nnnc2SCC(=O)N2CCN(C(=O)c3ccco3)CC2)cc1`, the fluorescence intensity was 2310 (inactive).

For the molecule `Cc1ccc(SCCSc2ncccn2)cc1`, the fluorescence intensity is 4180 (inactive).

In the case of `CCc1ccc(NC(=O)C(=O)NNC(=O)c2cccs2)cc1`, the fluorescence intensity is 5780 (inactive).

As for `COc1ccc2c(c1)CCc1c(C(=O)Nc3c(C)n(C)n(-c4ccccc4)c3=O)noc1-2`, the fluorescence intensity is 21100 (active).

Take `COC(=O)C1=C(C)N(C)C(=S)NC1c1cc(OC)ccc1OC` (stereo unspecified): the fluorescence intensity was 4360 (inactive).
